# Experimental data taken from PubChem BioAssay (EPA / NIEHS).
# Active and inactive are the calls of the source. How the source made its calls: active means hit-call score of the fitted dose curve at least 0.9, where 1 is the maximum; inactive means score below 0.9.
# How the values were obtained:
# [1] = BSK_CASM3C_SRB: Viability Assessment in the BioMAP Diversity Plus: CASM3C Assay (AID 2283050); conditions: primary human coronary artery smooth muscle cells;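 further: total protein by SRB staining as cytotoxicity measure in parallel cultures; cells exposed to compound for 24 h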
# [2] = read-out: Thrombomodulin, THBD (gene 7056); assay: BSK_CASM3C_Thrombomodulin: BioMAP Diversity Plus: CASM3C Assay for Thrombomodulin Biomarker Activity (AID 2283051); conditions: primary human coronary artery smooth muscle cells; actives raise or lower the signal;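 further: thrombomodulin protein level measured by ELISA 24 h after dosing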
# [3] = read-out: Tissue Factor, F3 (gene 2152); assay: BSK_CASM3C_TissueFactor: BioMAP Diversity Plus: CASM3C Assay for Tissue Factor Biomarker Activity (AID 2283052); conditions: primary human coronary artery smooth muscle cells; actives raise or lower the signal;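 further: cell surface tissue factor protein level read by ELISA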
# [4] = read-out: Interferon-gamma inducible Protein 10 (IP10), CXCL10 (gene 3627); assay: BSK_hDFCGF_IP10: BioMAP Diversity Plus: hDFCGF Assay for Interferon-gamma inducible Protein 10 (IP10) Biomarker Activity (AID 2283053); conditions: primary human foreskin fibroblasts; actives raise or lower the signal
# Summary of the method: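 Chemical-treated human skin fibroblasts (primary) were sampled at 24 h for IP-10 by ELISA. Both increases and decreases relative to DMSO were scored.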
# [5] = read-out: Urokinase-type plasminogen activator receptor (uPAR), PLAUR (gene 5329); assay: BSK_CASM3C_uPAR: BioMAP Diversity Plus: CASM3C Assay for Urokinase-type plasminogen activator receptor (uPAR) Biomarker Activity (AID 2283054); conditions: primary human coronary artery smooth muscle cells; actives raise or lower the signal;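 further: cell-surface uPAR protein level quantified by ELISA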
# [6] = read-out: Vascular cell adhesion molecule 1 (VCAM1), VCAM1 (gene 7412); assay: BSK_CASM3C_VCAM1: BioMAP Diversity Plus: CASM3C Assay for Vascular cell adhesion molecule 1 (VCAM1) Biomarker Activity (AID 2283055); conditions: primary human coronary artery smooth muscle cells; actives raise or lower the signal;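 further: VCAM-1 protein level quantified by ELISA on the cells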
# [7] = read-out: Collagen III, COL3A1 (gene 1281); assay: BSK_hDFCGF_CollagenIII: BioMAP Diversity Plus: hDFCGF Assay for Collagen III Biomarker Activity (AID 2283056); conditions: primary human foreskin fibroblasts; actives raise or lower the signal
# Summary of the method: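 ELISA read-out of collagen III from human skin fibroblast cultures sampled 24 h post-dosing. Values were derived by bidirectional fitting relative to the DMSO vehicle control.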
# [8] = read-out: Epidermal growth factor receptor (EGFR), EGFR (gene 1956); assay: BSK_hDFCGF_EGFR: BioMAP Diversity Plus: hDFCGF Assay for Epidermal growth factor receptor (EGFR) Biomarker Activity (AID 2283057); conditions: primary human foreskin fibroblasts; actives raise or lower the signal
# Summary of the method: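 Cell-based multiplexed assay in primary human foreskin fibroblasts. EGFR is read by ELISA 24 h after treatment and compared with DMSO controls.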
# [9] = read-out: Interleukin-8 (IL8), CXCL8 (gene 3576); assay: BSK_hDFCGF_IL8: BioMAP Diversity Plus: hDFCGF Assay for Interleukin-8 (IL8) Biomarker Activity (AID 2283058); conditions: primary human foreskin fibroblasts; actives raise or lower the signal
# Summary of the method: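 Cells used are human skin primary fibroblasts. Chemical is added, cultures run 24 h, then IL-8 is quantified by ELISA, and gain or loss versus DMSO control is fitted in both directions.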
# [10] = BSK_hDFCGF_Proliferation: Cell Proliferation Assessment in the BioMAP Diversity Plus: hDFCGF Assay (AID 2283059); conditions: primary human foreskin fibroblasts;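 further: curves fitted for both rise and fall of signal versus DMSO baseline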
# Summary of the method: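 Total protein read at 560 nm after 0.1% SRB staining of TCA-fixed human skin fibroblasts, […]. Activity is fitted in both directions relative to DMSO as baseline.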
SMILES,outcome [1],outcome [2],outcome [3],AC50 [4],outcome [5],outcome [6],AC50 [7],outcome [8],outcome [9],AC50 [10],AC50 [2],outcome [4],outcome [7],AC50 [5],outcome [10],AC50 [1],AC50 [6],AC50 [9],AC50 [8]
COP(=S)(OC)Oc1ccc([N+](=O)[O-])c(C)c1,inactive,inactive,inactive,14 µM (active),inactive,inactive,22.7 µM (active),inactive,inactive,24.2 µM (active),–,–,–,–,–,–,–,–,–
CC1(C)C(C(=O)OC(C#N)c2cccc(Oc3ccccc3)c2)C1(C)C (centres undefined),inactive,–,inactive,–,inactive,inactive,–,inactive,inactive,8.2 µM (active),16 µM (active),inactive,inactive,–,–,–,–,–,–
N#Cc1c[nH]cc1-c1cccc2c1OC(F)(F)O2,inactive,–,inactive,–,inactive,inactive,–,inactive,inactive,–,22.7 µM (active),inactive,inactive,–,–,–,–,–,–
CCCCC(C#N)(Cn1cncn1)c1ccc(Cl)cc1 (centres undefined),inactive,inactive,inactive,–,–,inactive,–,inactive,inactive,–,–,inactive,inactive,1.12 µM (active),inactive,–,–,–,–
CC(C)(C)C(=O)C(Oc1ccc(Cl)cc1)n1cncn1 (centres undefined),inactive,inactive,inactive,–,inactive,inactive,–,inactive,inactive,–,–,inactive,inactive,–,–,–,–,–,–
Cc1cnc(C2=NC(C)(C(C)C)C(=O)N2)c(C(=O)O)c1 (centres undefined),inactive,inactive,inactive,–,inactive,inactive,–,inactive,inactive,–,–,inactive,inactive,–,inactive,–,–,–,–
CC1(C)CCC(=Cc2ccc(Cl)cc2)C1(O)Cn1cncn1 (centres undefined),inactive,inactive,inactive,–,inactive,inactive,–,inactive,inactive,1.31 µM (active),–,inactive,inactive,–,–,–,–,–,–
COCc1cnc(C2=NC(C)(C(C)C)C(=O)N2)c(C(=O)O)c1 (centres undefined),inactive,inactive,inactive,–,inactive,inactive,–,inactive,inactive,–,–,inactive,inactive,–,inactive,–,–,–,–
COP(=O)(OC)O/C(C)=C/C(=O)N(C)C,inactive,inactive,inactive,–,inactive,inactive,–,inactive,inactive,–,–,inactive,inactive,–,inactive,–,–,–,–
OC(c1ccc(Cl)cc1)(c1ccc(Cl)cc1)C(Cl)(Cl)Cl,–,–,inactive,9.87 µM (active),–,–,10.3 µM (active),inactive,–,10 µM (active),33.1 µM (active),–,–,32.9 µM (active),–,35.2 µM (active),27.2 µM (active),11 µM (active),–
CNC(=O)N(C)c1nnc(C(C)(C)C)s1,inactive,inactive,inactive,–,inactive,inactive,–,inactive,inactive,–,–,inactive,inactive,–,inactive,–,–,–,–
O=P(O)(O)CCCl,inactive,inactive,inactive,–,inactive,inactive,–,inactive,inactive,–,–,inactive,inactive,–,inactive,–,–,–,–
Cn1c(-c2ccccc2)cc(-c2ccccc2)[n+]1C,inactive,inactive,inactive,–,inactive,inactive,10.1 µM (active),inactive,inactive,5.37 µM (active),–,inactive,–,–,–,–,–,–,–
CC(C)NC(=O)N1CC(=O)N(c2cc(Cl)cc(Cl)c2)C1=O,inactive,inactive,inactive,–,inactive,inactive,0.702 µM (active),inactive,inactive,–,–,inactive,–,–,inactive,–,–,–,–
CCCCC(O)(Cn1cncn1)c1ccc(Cl)cc1Cl (centres undefined),inactive,inactive,inactive,–,inactive,inactive,29.9 µM (active),inactive,inactive,22.9 µM (active),–,–,–,–,–,–,–,–,–
Cc1c(COC(=O)[C@@H]2[C@H](/C=C(\Cl)C(F)(F)F)C2(C)C)cccc1-c1ccccc1,inactive,–,inactive,–,inactive,inactive,–,inactive,inactive,16.9 µM (active),18.1 µM (active),–,inactive,–,–,–,–,–,–
CCOc1cc(C(C)(C)C)ccc1C1COC(c2c(F)cccc2F)=N1 (centres undefined),–,–,inactive,20 µM (active),–,inactive,5.45 µM (active),–,–,6.95 µM (active),22.8 µM (active),–,–,5.08 µM (active),–,25 µM (active),–,20.4 µM (active),11.8 µM (active)
COc1cc(Cl)c(OC)cc1Cl,inactive,inactive,inactive,–,inactive,inactive,–,inactive,inactive,–,–,inactive,inactive,–,inactive,–,–,–,–

SMILES,outcome [1],outcome [2],outcome [3],AC50 [4],outcome [5],outcome [6],AC50 [7],outcome [8],outcome [9],AC50 [10],AC50 [2],outcome [4],outcome [7],AC50 [5],outcome [10],AC50 [1],AC50 [6],AC50 [9],AC50 [8]
CC(C)Oc1cccc(NC(=O)c2ccccc2C(F)(F)F)c1,inactive,inactive,inactive,–,inactive,inactive,–,inactive,inactive,27.5 µM (active),–,inactive,inactive,–,–,–,–,–,–
C=C(C)CN(CC)c1c([N+](=O)[O-])cc(C(F)(F)F)cc1[N+](=O)[O-],inactive,inactive,inactive,20 µM (active),inactive,inactive,–,inactive,inactive,19.5 µM (active),–,–,inactive,–,–,–,–,–,–
CCCN(CC)CC1COC2(CCC(C(C)(C)C)CC2)O1 (centres undefined),inactive,inactive,inactive,1.98 µM (active),inactive,inactive,1.25 µM (active),inactive,inactive,5.6 µM (active),–,–,–,–,–,–,–,–,–
CN/C(=N\[N+](=O)[O-])NCc1cnc(Cl)s1,inactive,inactive,inactive,–,inactive,inactive,–,inactive,inactive,–,–,inactive,inactive,–,inactive,–,–,–,–
CC(C)=CC1C(C(=O)OCc2coc(Cc3ccccc3)c2)C1(C)C (centres undefined),inactive,–,inactive,3.97 µM (active),inactive,inactive,12.2 µM (active),inactive,inactive,15 µM (active),20 µM (active),–,–,–,–,–,–,–,–
Clc1cccc(C(Cl)(Cl)Cl)n1,inactive,inactive,inactive,29.8 µM (active),inactive,inactive,–,inactive,inactive,–,–,–,inactive,–,inactive,–,–,–,–
CCN(CC)c1nc(C)cc(OP(=S)(OC)OC)n1,inactive,–,inactive,20 µM (active),inactive,inactive,–,inactive,inactive,20 µM (active),20 µM (active),–,inactive,–,–,–,–,–,–
CCNP(=S)(OC)O/C(C)=C/C(=O)OC(C)C (centres undefined),inactive,inactive,inactive,–,inactive,inactive,–,inactive,inactive,–,–,inactive,inactive,–,inactive,–,–,–,–
CS(=O)(=O)c1cc(C(F)(F)F)ccc1C(=O)c1cnoc1C1CC1,inactive,inactive,inactive,–,inactive,inactive,–,inactive,inactive,–,–,inactive,inactive,–,inactive,–,–,–,–
O=c1n(Cl)c(=O)n(Cl)c(=O)n1Cl,inactive,–,inactive,–,inactive,inactive,–,inactive,inactive,–,12.7 µM (active),–,inactive,–,inactive,–,–,–,–
CCOC(=O)C(C)OC(=O)c1cc(Oc2ccc(C(F)(F)F)cc2Cl)ccc1[N+](=O)[O-] (centres undefined),inactive,inactive,inactive,–,inactive,inactive,6.41 µM (active),inactive,inactive,–,–,inactive,–,–,inactive,–,–,–,–
COC(=O)N(C(=O)N1CO[C@@]2(C(=O)OC)Cc3cc(Cl)ccc3C2=N1)c1ccc(OC(F)(F)F)cc1,inactive,inactive,inactive,13.5 µM (active),inactive,inactive,–,inactive,inactive,7.63 µM (active),–,–,inactive,–,–,–,–,–,–
CS(=O)(=O)c1ccc(C(=O)C2C(=O)CCCC2=O)c([N+](=O)[O-])c1,inactive,inactive,inactive,–,inactive,inactive,–,inactive,inactive,–,–,inactive,inactive,–,inactive,–,–,–,–
CCSC(=O)N1CCCCCC1,inactive,inactive,inactive,–,inactive,inactive,–,inactive,inactive,–,–,inactive,inactive,–,inactive,–,–,–,–
CSC(=O)c1c(C(F)F)nc(C(F)(F)F)c(C(=O)SC)c1CC(C)C,inactive,–,inactive,–,inactive,inactive,–,inactive,inactive,30.6 µM (active),20 µM (active),–,inactive,–,–,–,–,–,–
COCC(=O)N(c1c(C)cccc1C)C(C)C(=O)OC (centres undefined),inactive,inactive,inactive,–,inactive,inactive,–,inactive,inactive,–,–,inactive,inactive,–,inactive,–,–,–,–
Cc1ccc(N=CN(C)C=Nc2ccc(C)cc2C)c(C)c1,–,–,inactive,29.1 µM (active),inactive,inactive,13.3 µM (active),inactive,–,14 µM (active),31.6 µM (active),–,–,–,–,28.5 µM (active),–,36.1 µM (active),–
